In all, about 2,900 compounds were measured (“NF-kB SEAP reporter activity, fold change vs agonist alone”: median about 0.99, highest 2% from about 2.6 on). The sample as a whole holds a higher share of the highest values than the screen did.
What was measured:
[1] = tested on: RAW-Dual; assay: NF-kB SEAP reporter activity, fold change vs agonist alone; higher = enhanced NF-kB activity
Summary of the method: (§1)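 After 50 nL of library stock was delivered by pin tool to RAW-Dual macrophages (50,000 cells/well, DMEM, 384-well plates), a PRR agonist was added 1 h later and the plates were kept at 37 °C, 5% CO2. Twenty hours later, IRF was read from supernatant by QuantiLuc luminescence and NF-κB by QuantiBlue absorbance at 620 nm. Reporter activity is stated as fold change over agonist-alone wells. Wells with IncuCyte confluency under 70% of agonist controls in both mask sets were counted as cytotoxic.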

[2] = tested on: RAW-Dual; assay: NF-kB SEAP reporter activity, fold change vs agonist alone; cytotoxicity flag (confluency mask): not cytotoxic; higher = enhanced NF-kB activity
Summary of the method: as §1

[3] = tested on: RAW-Dual; assay: NF-kB SEAP reporter activity, fold change vs agonist alone; cytotoxicity flag (confluency mask): cytotoxic (confluency <70% of control); higher = enhanced NF-kB activity
Summary of the method: as §1

[4] = library stock concentration (final ~1000-fold dilution): 10 mM, cytotoxicity flag (confluency mask): not cytotoxic, agonist: Imiquimod (TLR7) […]
[5] = library stock concentration (final ~1000-fold dilution): 10 mM, cytotoxicity flag (confluency mask): not cytotoxic, agonist: MPLA (TLR4) […]
[6] = agonist: ODN 1826 (TLR9) 0.5 ug/mL
[7] = agonist: Pam2CSK4 (TLR2/6) 0.1 ug/mL
[8] = agonist: Pam3CSK4 (TLR2/1) 0.1 ug/mL
[9] = library stock concentration (final ~1000-fold dilution): 2 mM, cytotoxicity flag (confluency mask): not cytotoxic, agonist: Imiquimod (TLR7) […]
[10] = library stock concentration (final ~1000-fold dilution): 2 mM, cytotoxicity flag (confluency mask): not cytotoxic, agonist: MPLA (TLR4) […]

CC1(C)OC(=O)C=CC2(C)C1CC(=O)C1(C)C2CCC2(C)C(c3ccoc3)OC(=O)C3OC321 (stereo not drawn)
NF-kB SEAP reporter activity [1, 4]: 0.98 | NF-kB SEAP reporter activity [1, 5]: 1.03

CC1(C)OC(=O)C=CC2(C)C1CC(=O)C1(C)C2CCC2(C)C(c3ccoc3)OC(=O)C3OC321 (stereo not drawn) (library stock concentration (final ~1000-fold dilution): 10 mM)
NF-kB SEAP reporter activity ([2]; agonist: LPS (TLR4) 0.1 ug/mL): 1.04 | NF-kB SEAP reporter activity [2, 6]: 0.875 | NF-kB SEAP reporter activity [2, 7]: 1.02 | NF-kB SEAP reporter activity [2, 8]: 1.08

c1cncc(-c2c[nH]nn2)c1
NF-kB SEAP reporter activity [1, 4]: 0.995 | NF-kB SEAP reporter activity [1, 5]: 0.972

c1cncc(-c2c[nH]nn2)c1 (library stock concentration (final ~1000-fold dilution): 10 mM)
NF-kB SEAP reporter activity ([2]; agonist: LPS (TLR4) 0.1 ug/mL): 1.17 | NF-kB SEAP reporter activity [2, 6]: 0.863 | NF-kB SEAP reporter activity [2, 7]: 1.02 | NF-kB SEAP reporter activity [2, 8]: 1.05

CCCC1CC(C(=O)NC(C(C)Cl)C2OC(SC)C(O)C(O)C2O)N(C)C1.Cl (stereo not drawn)
NF-kB SEAP reporter activity [1, 4]: 0.95 | NF-kB SEAP reporter activity [1, 5]: 1.06

CCCC1CC(C(=O)NC(C(C)Cl)C2OC(SC)C(O)C(O)C2O)N(C)C1.Cl (stereo not drawn) (library stock concentration (final ~1000-fold dilution): 10 mM)
NF-kB SEAP reporter activity ([2]; agonist: LPS (TLR4) 0.1 ug/mL): 1.11 | NF-kB SEAP reporter activity [2, 6]: 1.04 | NF-kB SEAP reporter activity [2, 7]: 1.06 | NF-kB SEAP reporter activity [2, 8]: 1.08

CCCCCCCCCCCCCCCCCC[N+](C)(C)C (library stock concentration (final ~1000-fold dilution): 10 mM)
NF-kB SEAP reporter activity ([3]; agonist: LPS (TLR4) 0.1 ug/mL): 0.996 | NF-kB SEAP reporter activity [3, 6]: 1.37 | NF-kB SEAP reporter activity [3, 7]: 0.699 | NF-kB SEAP reporter activity [3, 8]: 0.534

CCCCCCCCCCCCCCCCCC[N+](C)(C)C
NF-kB SEAP reporter activity ([1]; library stock concentration (final ~1000-fold dilution): 10 mM, cytotoxicity flag (confluency mask): cytotoxic (confluency <70% of control), agonist: MPLA (TLR4) […]): 1.75

c1ccc(-c2n[nH]cc2-c2ccnc3ccccc23)nc1
NF-kB SEAP reporter activity [1, 9]: 0.961 | NF-kB SEAP reporter activity [1, 10]: 1.15

c1ccc(-c2nn3c(c2-c2ccnc4cc(OCCN5CCOCC5)ccc24)CCC3)nc1
NF-kB SEAP reporter activity [1, 9]: 0.793 | NF-kB SEAP reporter activity [1, 10]: 1.27

Cc1cccc(-c2nn3c(c2-c2ccnc4ccc(C(N)=O)cc24)CCC3)n1 (library stock concentration (final ~1000-fold dilution): 10 mM)
NF-kB SEAP reporter activity ([2]; agonist: LPS (TLR4) 0.1 ug/mL): 1.59 | NF-kB SEAP reporter activity [2, 6]: 1.03 | NF-kB SEAP reporter activity [2, 7]: 1.05 | NF-kB SEAP reporter activity [2, 8]: 1.21

c1ccc(-c2nn3c(c2-c2ccnc4cc(OCCN5CCOCC5)ccc24)CCC3)nc1 (library stock concentration (final ~1000-fold dilution): 2 mM)
NF-kB SEAP reporter activity ([2]; agonist: LPS (TLR4) 0.1 ug/mL): 2.87 | NF-kB SEAP reporter activity [2, 6]: 1.07 | NF-kB SEAP reporter activity [2, 7]: 1.05 | NF-kB SEAP reporter activity [2, 8]: 1.01

Cc1cccc(-c2nn3c(c2-c2ccnc4ccc(C(N)=O)cc24)CCC3)n1
NF-kB SEAP reporter activity [1, 4]: 1.13 | NF-kB SEAP reporter activity [1, 5]: 1.48

c1ccc(-c2n[nH]cc2-c2ccnc3ccccc23)nc1 (library stock concentration (final ~1000-fold dilution): 2 mM)
NF-kB SEAP reporter activity ([2]; agonist: LPS (TLR4) 0.1 ug/mL): 2.19 | NF-kB SEAP reporter activity [2, 6]: 1.01 | NF-kB SEAP reporter activity [2, 7]: 0.992 | NF-kB SEAP reporter activity [2, 8]: 0.919

Cc1cc(C)cc(Oc2ccc(CNC(=O)C(C)N)cc2C)c1 (stereo not drawn)
NF-kB SEAP reporter activity [1, 4]: 1.24 | NF-kB SEAP reporter activity [1, 5]: 1.3

Cc1cc(C)cc(Oc2ccc(CNC(=O)C(C)N)cc2C)c1 (stereo not drawn) (library stock concentration (final ~1000-fold dilution): 10 mM)
NF-kB SEAP reporter activity ([2]; agonist: LPS (TLR4) 0.1 ug/mL): 1.3 | NF-kB SEAP reporter activity [2, 6]: 0.9 | NF-kB SEAP reporter activity [2, 7]: 0.484 | NF-kB SEAP reporter activity [2, 8]: 0.732

CC(C)=CCC/C(C)=C/CC/C(C)=C/CC/C=C(\C)CC/C=C(\C)CCC=C(C)C
NF-kB SEAP reporter activity [1, 4]: 0.926 | NF-kB SEAP reporter activity [1, 5]: 1.01

CC(C)=CCC/C(C)=C/CC/C(C)=C/CC/C=C(\C)CC/C=C(\C)CCC=C(C)C (library stock concentration (final ~1000-fold dilution): 10 mM)
NF-kB SEAP reporter activity ([2]; agonist: LPS (TLR4) 0.1 ug/mL): 1.34 | NF-kB SEAP reporter activity [2, 6]: 1.09 | NF-kB SEAP reporter activity [2, 7]: 1.14 | NF-kB SEAP reporter activity [2, 8]: 1.12
